Source: PubChem (National Center for Advancing Translational Sciences (NCATS))
Compounds with a hit are over-represented: about 10% of the library has one in this group of screens.
KB-V1 MDR tox = KB-V1 MDR subline cytotoxicity; AID 1347076; Potency, µM (doses to about 46.1 µM), actives largely listed as cytotoxic; 3.4% of 400,000 active; KB-V1 MDR cells viability, CellTiter-Glo, 72 h; also: % is scaled to controls: 0 for no effect and ±100 for the full control effect; nearly all actives have a fitted effect of over 60% in size
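In this primary screen, KB-V1 cells overexpressing P-gp are incubated with library compounds (lowest to highest concentration) for 72 h at 37 degrees C before a luminescent ATP viability read.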
VP16 counter = Gal4-VP16 reporter inhibition counter-screen; Drosophila S2 Gal4-VP16 UAS-luciferase, luminescence, 20 h; Potency, µM (titrated, usually from 53.6 µM), without a hit: at the highest dose activity, negative = inhibition, actives largely listed as inhibitors; 3.5% of 310,000 active;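 also: Gal4-VP16 expression switched on by copper sulfate through the metallothionein promoter; % is scaled to controls: 0 for no effect and ±100 for the full control effect; nearly all actives have a fitted effect of over 50% in size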
MCF10A rereplic = induces DNA re-replication in MCF 10a normal breast cells | MCF 10A DNA re-replication, Hoechst nuclear intensity, 48 h | Potency, µM (doses to about 46.1 µM), for inactives: top-dose activity, positive = re-replication, actives largely listed as activators | 2.9% of 350,000 active | AID 624296; also: % of control where 0% means no effect; nearly all actives have a fitted effect of over 50% in size
SW480 rerep = inducers of DNA re-replication in SW480 colon cancer cells | SW480 DNA re-replication, Hoechst DNA content imaging, 48 h | Potency, µM (highest dose often 46.1 µM), for inactives: at the highest dose re-replication activation, most hits filed as activators | 1.8% of 340,000 active; also: % of control where 0% means no effect; nearly all actives have a fitted effect of over 55% in size
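Image-based DNA-content assay: after two days of treatment, nuclei were labelled with the DNA dye Hoechst and imaged, and hits were compounds raising the count of nuclei showing high fluorescence intensity.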
KB-3-1 cytotox = KB-3-1 parental cell cytotoxicity; KB-3-1 viability, CellTiter-Glo ATP luminescence, 72 h; Potency, µM (highest dose often 46.1 µM), actives largely listed as cytotoxic; 1.4% of 400,000 active; AID 1347075; also: % is scaled to controls: 0 for no effect and ±100 for the full control effect; nearly all actives have a fitted effect of over 60% in size
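Parental KB-3-1 viability, qHTS format: 72 h compound exposure, 37 °C; CellTiter-Glo; media-only wells and DMSO plates as controls; concentration-effect fits on corrected data.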
RORgamma inh = inhibitors of mouse ROR gamma transcriptional activity; P51450; Drosophila S2 Gal4-RORgamma UAS-luciferase reporter, 20 h; Potency, µM (doses to about 53.6 µM), without a hit: top-dose activity change, negative = inhibition, hits mostly inhibitors; 5.4% of 310,000 active; AID 2551; also: % is scaled to controls: 0 for no effect and ±100 for the full control effect; nearly all actives have a fitted effect of over 60% in size
Target sequence (P51450 whole entry, looked up, the tested form may be a part): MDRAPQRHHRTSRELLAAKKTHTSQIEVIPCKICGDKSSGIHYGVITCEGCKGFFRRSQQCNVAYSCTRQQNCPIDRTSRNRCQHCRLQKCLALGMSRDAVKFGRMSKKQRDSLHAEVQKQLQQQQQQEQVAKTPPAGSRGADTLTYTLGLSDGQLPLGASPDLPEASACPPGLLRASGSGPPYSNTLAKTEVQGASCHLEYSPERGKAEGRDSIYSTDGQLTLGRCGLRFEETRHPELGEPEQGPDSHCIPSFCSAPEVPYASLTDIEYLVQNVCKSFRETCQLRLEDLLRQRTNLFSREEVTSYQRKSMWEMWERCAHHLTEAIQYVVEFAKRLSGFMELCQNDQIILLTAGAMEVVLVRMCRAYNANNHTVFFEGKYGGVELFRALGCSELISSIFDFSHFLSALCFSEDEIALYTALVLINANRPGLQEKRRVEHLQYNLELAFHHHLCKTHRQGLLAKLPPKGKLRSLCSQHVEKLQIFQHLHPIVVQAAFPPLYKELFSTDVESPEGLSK
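Stably transfected Drosophila Schneider cells are the test system, with ROR gamma fused to Gal4 and luciferase under UAS control; luminescence is read after 20 hr of 700 uM copper sulfate induction at ambient temperature.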
The depositor's hits bear a star; i = inactive; ? = inconclusive; nt = no result given; [ ] = remark or other dose. Calls follow the shape of the dose curve; as a rule, active = well fitted curve in the direction sought with a large enough effect; inconclusive = small, poorly fitted or top-dose-only effect, or another doubt; inactive = no such curve, though single readings can be large; an effect the other way counts as inactive or inconclusive. Potency is read from the fitted curve at half-maximal effect.

SMILES	KB-V1 MDR tox	VP16 counter	MCF10A rereplic	SW480 rerep	KB-3-1 cytotox	RORgamma inh
Cc1cc(Br)cn2c(Cc3ccccc3)c(-c3ccccc3)nc12	i	nt	nt	nt	?	nt
CC1(C(=O)Nc2ccc3c(c2)OCO3)CCN1C(=O)C1CCCCC1 (centres undefined)	?	nt	nt	nt	i	nt
CN(C)c1cc(-c2cccc(NS(C)(=O)=O)c2)ncn1	nt	-6%	nt	nt	nt	13%
COc1ccc(NC(=S)N/N=C/c2cccn2Cc2ccccc2F)cc1	i	1.4µM*	?	-2%	i	0.28µM*
COc1ccc(NC(=O)c2ccco2)cc1NC(=O)c1cccc(F)c1	i	1%	2%	-17%	i	23%
COc1ccc2c(c1)[C@@H]1[C@H](CO2)[C@H](c2ccccc2)[C@]2(C)C(=O)Nc3ccc(C)cc3C(=O)N12	?	nt	1%	11%	?	nt
O=C(CC1(O)C(=O)N(Cc2ccccc2)c2ccccc21)c1ccncc1 (centres undefined)	i	-5%	?	-1%[9.22 µM]	?	-8%
CC[C@H]1C2=C3C(CC[C@H]4C(OCc5ccc(F)cc5C(F)(F)F)OC[C@](C)([C@@H]34)N(C(=O)OC(C)(C)C)C2)C(COC)C1COC (some centres undefined)	nt	5%	nt	nt	nt	-5%
CCOC(=O)c1ccc(NC(=O)Nc2ccn(C)n2)cc1	16µM*	10%	6%	15%	i	24%
CCOC(=O)Nc1ccc(S(=O)(=O)N2CCC(C)CC2)cc1	21µM*	-5%	?	-5%	i	41%
COc1ccccc1C(=O)N1CCN(c2cccc(C(F)(F)F)c2)CC1	2.9µM*	-9%	11µM*	23µM*	5.2µM*	0%[10 µM]
CCN(CC)CCOc1ccc(/C(=C(\Cl)c2ccccc2)c2ccccc2)cc1	i	-24%	5.2µM*	4%	?	-31%
Cc1nnc(SCC(=O)c2cc(C)n(-c3c(C)n(C)n(-c4ccccc4)c3=O)c2C)s1	i	-12%	-9%	-1%	i	-15%[10 µM]
O=C(N/N=C/c1ccsc1)c1cc2ccccc2o1	i	6%	-13%	1%	i	?
Cc1cccc(N2CCN(C(=O)COc3cccc4c3OC(C)(C)C4)CC2)c1C	i	3.2µM*	8%	2%	i	?
Cc1nn(CCCC(=O)NCCc2ccc(Cl)cc2)c(=O)c2c1sc1ccccc12	i	nt	nt	nt	i	nt
COc1ccc(NC(=O)/C(N=Nc2cc(S(=O)(=O)Nc3ccc(OC)cc3)ccc2OC)=C(\C)O)cc1	i	2%	0.58µM*	-72%	?	14%
N#CCCN1CCN(Cc2cc(-c3ccccc3)ccc2O)CC1	21µM*	4%	?	-1%	i	16%
CC(C)(C)CC(C)(C)c1ccc(O)c(CN2CCN(CCC#N)CC2)c1	?	-24%	18µM*	?	i	25µM*
COc1ccc(C(c2c(O)cc(C)n(Cc3ccco3)c2=O)N2CCCCC2)cc1OC (centres undefined)	i	nt	nt	nt	i	nt
CC1(C(=O)NS(=O)(=O)c2ccc(Cl)cc2)CCN1C(=O)CCc1ccccc1 (centres undefined)	i	nt	nt	nt	i	nt
O=C(N/N=C/c1cn(Cc2ccccc2)c2ccccc12)c1ccncc1	?	?	12%	?	i	2.8µM*
Cc1ccc(NC(=O)CCC(=O)NNC(=S)Nc2ccc(F)cc2F)cc1C	?	-16%	28%	-12%	i	-31%
Cc1ccc(OCc2ccc(C(=O)NN)o2)c([N+](=O)[O-])c1	i	3%	-3%	?	i	-64%
Cn1c(=O)n(C)c2cc(/C=N/NC(=S)NCc3ccccc3)ccc21	?	?	?	-9%	i	10µM*
O=C(c1ccc2nc(-c3ccco3)c(-c3ccco3)nc2c1)N1CCN(c2ncccn2)CC1	?	2%	13µM*	9%	i	15%
